Our source for the growth values is PubChem BioAssay (NCI).

Test systems include T-47D breast; BT-549 breast; MDA-MB-435 melanoma; SW-620 colon; MCF7 breast; HCT-116 colon; HCC-2998 colon; KM12 colon.
Common to all, as to test: NCI-60 one-dose screen, 48 h (100 = growth as untreated, 0 = no growth, -100 = all killed)
What all share (conditions): 10 µM unless noted

Several values for one entry are separate records, joined by “and”; a condition that tells them apart may be missing. Equal values may be shown once. The panel holds about 83,000 compounds, 20% with a hit somewhere; the sample as a whole holds those more often.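 Interpretation: 100, growth as untreated; towards 0, rising growth inhibition; 0, no net growth; 0 to -100, cell death. Compounds scoring below 10 were considered active.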 Activity calls are given as the source filed them.

For the compound `NS(=O)(=O)OCC1OC(n2cnc3cncnc32)C(O)C1O` (configuration not stated), the growth in the assay on T-47D breast was 7.17% [0.1 µM] (active) and 10.8% [0.1 µM] (inactive); in the assay on BT-549 breast, 36% [0.1 µM] (inactive) and 32.4% [0.1 µM] (inactive); in the assay with MDA-MB-435 melanoma, 1.21% [0.1 µM] (active) and 13.3% [0.1 µM] (inactive); in the assay on SW-620 colon it was 5.5% [0.1 µM] (active) and 6.37% [0.1 µM] (active); in the assay with MCF7 breast, 5.2% [0.1 µM] (active) and 3.48% [0.1 µM] (active); with HCT-116 colon, 2.55% [0.1 µM] (active) and 6.83% [0.1 µM] (active). The growth in the assay on HCC-2998 colon is 30.7% [0.1 µM] (inactive) and 22.9% [0.1 µM] (inactive); in the assay on KM12 colon, 14% [0.1 µM] (inactive) and 10.4% [0.1 µM] (inactive).

As for `COc1ccc(/C=C2/C(=O)N=C3N2NC(c2ccccc2)=CN3c2ccccc2)cc1`, the growth with T-47D breast was 106% (inactive); in the assay with BT-549 breast, 96% (inactive); with MDA-MB-435 melanoma, 108% (inactive); in the assay on SW-620 colon, 101% (inactive); in the assay on MCF7 breast, 99.9% (inactive); in the assay on HCT-116 colon, 99.8% (inactive). The growth in the assay with HCC-2998 colon was 97.7% (inactive); with KM12 colon, 108% (inactive).

`COc1cc(-c2nc(SCCC(C)C)nc(Nc3ccc(F)cc3)c2C#N)cc(OC)c1OC`: the growth is 65.7% (inactive) in the assay on T-47D breast; 74.9% (inactive) in the assay with BT-549 breast; 79.4% (inactive) with MDA-MB-435 melanoma; 80.1% (inactive) in the assay on SW-620 colon; 87% (inactive) in the assay with MCF7 breast; 22% (inactive) with HCT-116 colon. Besides, the growth was 102% (inactive) in the assay on HCC-2998 colon and 78.6% (inactive) in the assay with KM12 colon.

As to `CCN1C(=S)N(CC)C2C1NC(=S)N2/N=C/C=C/c1ccccc1` (configuration not stated), the growth was 36.9% (inactive) with T-47D breast; 47.5% (inactive) with BT-549 breast; -39% (active) with MDA-MB-435 melanoma; 28% (inactive) with SW-620 colon; 17.8% (inactive) in the assay on MCF7 breast; 22.8% (inactive) in the assay with HCT-116 colon. Also, the growth in the assay on HCC-2998 colon was 56.7% (inactive); in the assay with KM12 colon it was 22% (inactive).

With `COc1cc(CNC(=O)CCCC/C=C/C(C)C)ccc1O`, the growth was 97.4% (inactive) and 96.2% (inactive) with T-47D breast; 125% (inactive) and 83.4% (inactive) in the assay with BT-549 breast; 99% (inactive) and 106% (inactive) in the assay on MDA-MB-435 melanoma; 113% (inactive) with SW-620 colon; 103% (inactive) and 96.7% (inactive) with MCF7 breast; 96.4% (inactive) and 100% (inactive) with HCT-116 colon. Further, the growth with HCC-2998 colon was 143% (inactive) and 109% (inactive); in the assay with KM12 colon, 106% (inactive) and 108% (inactive).

In the case of `O=C(CCCCCCCCC(=O)N/N=C\c1ccccc1O)N/N=C\c1ccccc1O`, the growth in the assay with T-47D breast was 18.1% (inactive); in the assay with BT-549 breast it was 26.9% (inactive); with MDA-MB-435 melanoma, 33.8% (inactive); in the assay with SW-620 colon, 30.2% (inactive); in the assay on MCF7 breast, 16.9% (inactive); with HCT-116 colon it was 13% (inactive). Moreover, the values for the growth in the assay on HCC-2998 colon and in the assay with KM12 colon were 44.8% (inactive) and 26.5% (inactive), respectively.

For the compound `CON1CCC[C@]2(C)[C@H]3CC[C@@H]4[C@H]5[C@@H](O)C(C)(C)CC[C@]5(CO)CC[C@@]4(C)[C@]3(C)CC[C@H]2C1(C)C`, the growth with T-47D breast is 79.8% (inactive); in the assay on BT-549 breast it was 115% (inactive); in the assay with MDA-MB-435 melanoma, 94.5% (inactive); in the assay on SW-620 colon, 98.4% (inactive); in the assay on MCF7 breast it was 98.5% (inactive); in the assay on HCT-116 colon it was 88.6% (inactive). The growth in the assay on HCC-2998 colon is 103% (inactive); in the assay with KM12 colon it was 105% (inactive).

`COc1ccc(C(c2cc(OC)c(OC)c(OC)c2)n2ccnc2)cc1O` (configuration not stated): the growth in the assay with T-47D breast was 42.6% (inactive); in the assay on BT-549 breast it was -0.0718% (active); with MDA-MB-435 melanoma it was -29.5% (active); with SW-620 colon, 28.6% (inactive); in the assay with MCF7 breast, 18.4% (inactive); with HCT-116 colon, 6.88% (active). Also, the results for the growth in the assay with HCC-2998 colon and with KM12 colon were 25% (inactive) and 17% (inactive), respectively.

Regarding `COc1c(NC=O)c2c(c([N+](=O)[O-])c1OC)C(=O)OC2`, the growth in the assay with T-47D breast was 109% (inactive) and 93.1% (inactive); with BT-549 breast, 94.4% (inactive); in the assay with MDA-MB-435 melanoma it was 115% (inactive) and 101% (inactive); with SW-620 colon, 109% (inactive) and 103% (inactive); in the assay on MCF7 breast, 97.2% (inactive) and 89.6% (inactive); in the assay on HCT-116 colon it was 108% (inactive) and 106% (inactive). The growth in the assay on HCC-2998 colon was 105% (inactive) and 89.9% (inactive); in the assay with KM12 colon, 109% (inactive) and 102% (inactive).

Take `CCC(=C(c1ccc(OCCCN(C)C)cc1)c1ccc(OCCCN(C)C)cc1)c1ccc(Cl)cc1`: the growth in the assay on T-47D breast was -66.8% (active); with BT-549 breast it was -92.6% (active); in the assay on MDA-MB-435 melanoma, -95.5% (active); with SW-620 colon, -73.7% (active); in the assay with MCF7 breast it was -79.2% (active); with HCT-116 colon it was -94% (active). Also, the results for the growth in the assay with HCC-2998 colon and with KM12 colon were -80.8% (active) and -78.7% (active), respectively.

Take `COc1cc(-c2nc3occn3c2-c2ccnc(NCCCNS(=O)(=O)c3ccc(O)cc3)n2)ccc1F`: the growth in the assay with T-47D breast was 84.8% (inactive); with BT-549 breast, 116% (inactive); in the assay on MDA-MB-435 melanoma, 47.7% (inactive); in the assay on SW-620 colon it was 115% (inactive); with MCF7 breast, 92.1% (inactive); with HCT-116 colon it was 86.1% (inactive). Further, the growth was 112% (inactive) with HCC-2998 colon and 99.8% (inactive) in the assay with KM12 colon.

In the case of `CC12CCC(C(=O)CC1=O)C2(C)C` (configuration not stated), the growth in the assay on T-47D breast is 105% (inactive) and 93.4% (inactive); with BT-549 breast, 110% (inactive) and 104% (inactive); in the assay on MDA-MB-435 melanoma it was 106% (inactive) and 110% (inactive); in the assay on SW-620 colon, 105% (inactive) and 109% (inactive); with MCF7 breast, 103% (inactive) and 98.4% (inactive); in the assay with HCT-116 colon, 106% (inactive) and 97.1% (inactive). Further, the growth in the assay on HCC-2998 colon was 108% (inactive) and 98.5% (inactive); in the assay with KM12 colon, 108% (inactive) and 101% (inactive).

With `Cc1nc2cccc(NCCCCC(=O)NO)c2c(=O)n1-c1ccccc1`, the growth in the assay on T-47D breast was 54.5% (inactive); with BT-549 breast it was 86.8% (inactive); in the assay on MDA-MB-435 melanoma it was 53.8% (inactive); in the assay with SW-620 colon, 47.5% (inactive); in the assay on MCF7 breast, 57.9% (inactive); in the assay with HCT-116 colon, 27.3% (inactive). Further, the growth in the assay on HCC-2998 colon was 82% (inactive); in the assay on KM12 colon it was 73.8% (inactive).

With `CCOC(=O)CC1CSC(c2cccc(Cl)c2)=N1` (configuration not stated), the growth with T-47D breast is 102% (inactive); with BT-549 breast it was 111% (inactive); with MDA-MB-435 melanoma it was 112% (inactive); in the assay with SW-620 colon, 108% (inactive); with MCF7 breast, 87.8% (inactive); with HCT-116 colon, 97.2% (inactive). Also, the growth in the assay on HCC-2998 colon is 82.7% (inactive); with KM12 colon it was 108% (inactive).
